PMC5540273 (PLoS ONE, 2017)

How the values were obtained:
Details in all cases: concentration: 1 μM, replicates: in singlicate; n = 1
[1] = tested on: JAK1(JH2domain-pseudokinase)
[2] = tested on: JAK2(JH1domain-catalytic)
[3] = tested on: JAK3(JH1domain-catalytic)
JNK1 = tested on: T1, JNK1
T1 construct: gene MAPK8

JNK2 = tested on: T2, JNK2
T2 construct: gene MAPK9

JNK3 = tested on: T3, JNK3
T3 construct: gene MAPK10

KIT-autoinhibited = tested on: KIT-autoinhibited
KIT = tested on: KIT
LATS1 = tested on: LATS1
LATS2 = tested on: LATS2
LCK = tested on: LCK
LIMK1 = tested on: LIMK1
LIMK2 = tested on: LIMK2
LKB1 = tested on: T4, LKB1
T4 construct: gene STK11

LOK = tested on: T5, LOK
T5 construct: gene STK10

LRRK2 = tested on: LRRK2
LTK = tested on: LTK
LYN = tested on: LYN
LZK = tested on: T6, LZK
T6 construct: gene MAP3K13

MAK = tested on: MAK
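Further: KINOMEscan kinase panel screen.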

Structure (SMILES) | %Inh [1] [%] | %Inh [2] [%] | %Inh [3] [%] | %Inh (JNK1) [%] | %Inh (JNK2) [%] | %Inh (JNK3) [%] | %Inh (KIT-autoinhibited) [%] | %Inh (KIT) [%] | %Inh (LATS1) [%] | %Inh (LATS2) [%] | %Inh (LCK) [%] | %Inh (LIMK1) [%] | %Inh (LIMK2) [%] | %Inh (LKB1) [%] | %Inh (LOK) [%] | %Inh (LRRK2) [%] | %Inh (LTK) [%] | %Inh (LYN) [%] | %Inh (LZK) [%] | %Inh (MAK) [%]
Cc1ccc(C(=O)N2CC[C@@H](O)C2)cc1-n1c(C)cc(OCc2ccc(F)cc2F)c(Br)c1=O | 48 | 0 | 1 | 14 | 0 | 0 | 0 | 87 | 0 | 0 | 99.4 | 0 | 0 | 36 | 0 | 0 | 0 | 74 | 0 | 0
CC(C)c1nc(-c2cccc(NS(=O)(=O)c3c(F)cccc3F)c2F)c(-c2ccnc(Nc3ccc(N4CCOCC4)nc3)n2)s1 [GSK2008607] | 0 | 91.2 | 99.6 | 3 | 40 | 15 | 0 | 99.9 | 0 | 11 | 99.8 | 99.9 | 100 | 9 | 99.8 | 0 | 0 | 98.5 | 95.8 | 100
NCCCC(NC(=O)c1cc(Br)c(-c2ccnc3[nH]ccc23)s1)c1ccccc1.O=C(O)C(F)(F)F.O=C(O)C(F)(F)F (centres unmarked) [GSK1287544] | 0 | 91.3 | 87 | 36 | 22 | 19 | 0 | 22 | 66 | 89 | 9 | 6 | 6 | 0 | 0 | 42 | 0 | 0 | 0 | 34
COc1cc(Nc2nccc(-c3c(-c4cccc(NC(=O)c5c(F)cccc5F)c4)nn4ncccc34)n2)cc(OC)c1OC [GSK327238] | 0 | 6 | 59 | 39 | 71 | 23 | 31 | 100 | 44 | 28 | 99.8 | 42 | 8 | 0 | 99.3 | 0 | 61 | 99.3 | 0 | 12
O=C(Nc1ccccc1F)NC1CCN(c2ccnc(Nc3ccc(F)cc3)n2)CC1 [GSK1379800] | 0 | 0 | 0 | 3 | 0 | 0 | 0 | 7 | 0 | 3 | 5 | 0 | 28 | 0 | 0 | 0 | 0 | 0 | 21 | 23
c1ccc(-c2cnc3nccnn23)cc1 [AH20685] | 0 | 0 | 0 | 54 | 20 | 4 | 0 | 5 | 0 | 0 | 11 | 19 | 0 | 0 | 0 | 5 | 0 | 64 | 0 | 33
Cl.c1ccc(-c2ccc3c(Nc4ccc5[nH]ccc5c4)ccnc3c2)nc1 [GW440138] | 0 | 24 | 0 | 0 | 7 | 2 | 1 | 100 | 0 | 17 | 70 | 0 | 0 | 0 | 51 | 0 | 18 | 47 | 39 | 1
Cn1cc(-c2ccc3c(c2)CCN3C(=O)Cc2cccc(F)c2)c2c(N)ncnc21 [GSK2603358] | 0 | 17 | 0 | 12 | 19 | 3 | 7 | 100 | 0 | 13 | 46 | 0 | 0 | 0 | 91.9 | 0 | 33 | 0 | 37 | 27
Cn1cc(-c2[nH]c3cc(NC(=O)[C@H](N)C4CCCCC4)cc4c3c2C=NNC4=O)cn1 | 100 | 98.7 | 99.5 | 0 | 0 | 0 | 28 | 99.9 | 90.4 | 100 | 90.7 | 90.6 | 96.6 | 94.3 | 17 | 56 | 0 | 76 | 0 | 0
COc1cc(Nc2ncc3c(C)nc(-c4cc5ccccc5[nH]4)n3n2)cc(OC)c1OC [GW869516] | 98.5 | 54 | 11 | 11 | 0 | 0 | 22 | 72 | 0 | 0 | 71 | 0 | 4 | 0 | 8 | 0 | 0 | 26 | 0 | 0
